Assay outcomes as filed in PubChem BioAssay.
TTR transcr act – TTR transcription activation, primary screen; SH-SY5Y TTR promoter Gaussia luciferase, luminescence; 100% = recombinant luciferase protein wells; activation, % at 16.7 µM; 1.3% of 92,000 active; AID 1117267;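 active = activation above the mean of all tested compounds plus 3 SD, cut at about 9.5% in these data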;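 also: cells exposed to compounds for one day before reading; 0% = median of all test compound wells on the plate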
TTR inh HuH7 – HuH7 TTR transcription inhibition, counter-screen; shares compounds with TTR transcr act; HuH7 TTR promoter-Gaussia luciferase reporter, luminescence; inhibition, % at 16.7 µM; 4% of 1,100 active; AID 1117279;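 active = average inhibition above the solvent-only control wells' mean plus 3 SD, cut at about 15% in these data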;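 also: 0% = cells with DMSO only and 100% = cells with inhibitor control FD; inhibitors lower well luminescence so higher value means more inhibition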
TTR up confirm – human TTR transcription activation, confirmation. shares compounds with TTR transcr act. SHSY5Y TTR promoter Gaussia luciferase, luminescence; 100% = purified Lucia enzyme wells, no cells. activation, % at 16.7 µM. 1,100 tested, under 10 active. AID 1117280;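 active = mean activation above a set limit taken from the earlier primary screen, cut at about 11% in these data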;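 also: 0% = DMSO-treated cells and 100% = recombinant Lucia luciferase without cells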
The depositor's hits bear a star. The full list was thinned out, with hits kept by preference.

SMILES	TTR transcr act	others
Nc1nc(SCCO)[nH]c(=O)c1NC(=O)c1ccccc1F	20*	TTR inh HuH7=-12;TTR up confirm=0
O=C(c1ccc(Cl)c(S(=O)(=O)N2CCOCC2)c1)N1CCCC1	-1
CSc1ccccc1NC(=O)CN(C)CC(=O)Nc1ccccc1C(F)(F)F	12*	TTR inh HuH7=-19;TTR up confirm=0
O=C1c2ccccc2C(=O)N1Cc1cccnc1	-2
CC1(OC(=O)C2CCCC2)C(=O)C=C2C=C(c3ccsc3)N(Cc3ccc4c(c3)OCO4)C=C2C1=O (configuration not stated)	-2
CCCCOc1ccc(NC(=O)CN2CCN(CC)CC2)cc1	24*	TTR inh HuH7=-9;TTR up confirm=1
CCOC(=O)C1=C(OCc2ccc(Cl)cc2)C2C=C(C)C=CC2N=C1 (configuration not stated)	1
CN(CC(=O)NC(=O)Nc1ccccc1F)Cc1ccccc1F	-1
CC(C)C[C@@H](COc1ccccc1)N1CCN(C)CCC1=O	3
CCOC(=O)C1=C(CS(=O)(=O)c2ccccc2)NC(=O)NC1c1ccccc1 (configuration not stated)	-1
CC(=O)c1ccc(NC(=O)NNS(=O)(=O)c2ccc(F)cc2)cc1	-1
CC(=O)c1ccc(Nc2cc(C)nc3ncnn23)cc1	2
CCN(c1ccccc1)c1ncnc2c1cnn2-c1ccccc1	-2
N#CC1=C(N)NC(=S)C(C(N)=O)C1c1ccccc1F (configuration not stated)	12*	TTR inh HuH7=-25;TTR up confirm=0
CCOc1ccc(NS(=O)(=O)c2ccc3[nH]c(=O)oc3c2)cc1	2
OCc1nc2ccccc2n1CC(O)Cn1ccc2ccccc21 (configuration not stated)	-5
CCCc1nn(-c2cc(Cl)ccc2OC)c2c1C(=O)CCC2	-1
COc1ccc(C(C[N+](=O)[O-])c2c(C)cc3ccccn23)c(OC)c1 (configuration not stated)	-1
CS(=O)(=O)N1N=C(c2cccs2)CC1c1ccccc1 (configuration not stated)	1
CCOC(=O)Cc1csc(NC(=O)CCC(=O)O)n1	2
C=CCNC(=S)N1CCC(C(N)=O)CC1	-1
CC(=O)O[C@H](COc1c2ccoc2cc2oc(=O)ccc12)C(C)(C)O	-1
COc1cccc(C(=O)NCc2cccnc2)c1	-2
COc1cc(S(=O)(=O)NC2CCCCC2C)ccc1Cl (configuration not stated)	3
O=S(=O)(Nc1ccccn1)c1cnc(Cl)c(Br)c1	20*	TTR inh HuH7=-8;TTR up confirm=0
SMILES	TTR transcr act	others
CC(C)(O)C(O)COc1c2ccoc2cc2oc(=O)ccc12 (configuration not stated)	3
Fc1ccc(CCn2c(Cn3c(-c4cnccn4)nc4ccccc43)nc3ccccc32)cc1	1
COC1=C(Nc2ccc(OC)cc2)C(=O)C(OC)=C(Nc2ccc(OC)cc2)C1=O	1
COc1ccc(N(C(C)C(=O)NN=C2CCCCCCC2)S(C)(=O)=O)cc1 (configuration not stated)	15*	TTR inh HuH7=-9;TTR up confirm=-1
COc1ccccc1-c1nnc(NC(=O)CCS(=O)(=O)c2ccccc2)o1	2
COC(=O)[C@]12C[C@H](CC(=O)N3CCCCC3)C(=O)N(CCc3ccc(OC)c(OC)c3)C1=C[C@H](C(C)C)O[C@@H]2C1CC1	1
COC(=O)c1ccc(CSc2ccc3nnc(-c4ccc(OC)c(OC)c4)n3n2)o1	0
COc1cccc(N2CCN(C(=O)CCCCCn3c(=S)[nH]c4cc5c(cc4c3=O)OCO5)CC2)c1	-1
O=C1CN(S(=O)(=O)c2cccc(Br)c2)CCN1	14*	TTR inh HuH7=-10;TTR up confirm=0
COc1ccc2c(c1)/C(=N/OC(=O)c1cccs1)CCC2	0
COCCSc1ccccc1C(=O)N1CCN(c2ccccc2)CC1	0
CCOc1cc(C(=O)NCCc2ccc(S(N)(=O)=O)cc2)cc(OCC)c1OCC	19*	TTR inh HuH7=0;TTR up confirm=1
COC(=O)C1=C(C)Nc2ncnn2C1c1ccccn1 (configuration not stated)	0
O=C(Nc1cn(-c2ccccc2)nc1-c1ccc(Cl)cc1)c1ccccc1	0
CN(C1CCCCC1)S(=O)(=O)c1ccc(NC(=O)C2CCCCC2)cc1	-3
Cc1cc(C(=O)NNC(=S)NCC(C)C)no1	0
S=C(Nc1cccnc1)N1CCc2ccccc21	2
Cc1ccc(S(=O)(=O)N(C)C)cc1NC(=O)COC(=O)CNC(=O)C12CC3CC(CC(C3)C1)C2	1
CN(C)S(=O)(=O)c1cccc(NC(=O)CSc2nncn2C)c1	12*	TTR inh HuH7=-6;TTR up confirm=5
Cc1ccc(C(C)NC(=O)C2CCCC2)cc1C (configuration not stated)	-1
CCOC(=O)N1CCN(S(=O)(=O)c2ccc(C(=O)Nc3nnc(C4CC4)o3)cc2)CC1	0
